Test [1] can be described thus: Quantitative high throughput screen for delayed death inhibitors of the malarial parasite plastid, 48 hour incubation (AID 488752). Further: nearly all actives have a fitted effect of over 65% in size. An outline of the steps: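 First, compound was pinned into RPMI 1640 medium containing 0.5% Albumax. Next, reporter-parasite-infected erythrocytes were added to 2% hematocrit and 0.1% parasitemia. After 48 h at 37 C under 5% CO2, luciferase detection reagent was added and luminescence read.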

Test [2] deals with M-phase phosphoprotein 8 (Homo sapiens) (UniProt Q99549). In words: qHTS Validation Assay for Inhibitors for MPP8 Chromodomain Interactions with Methylated Histone Tails (AID 488949).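 Further: AlphaScreen signal from MPP8 chromodomain bound to biotinylated H3K9me3 peptide; top concentration of the series differs between compounds; nearly all actives have a fitted effect of over 55% in size.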 In outline:
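AlphaScreen read-out: streptavidin donor and nickel chelate acceptor beads (final 10 ug/mL), 30 min in the dark at RT. Complex of 50 nM MPP8 and 50 nM b-H3(1-18)K9me3 peptide had been exposed to compounds for 30 min beforehand.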
A general note: Quantitative high-throughput screening tests each substance at several concentrations.

Test [3] concerns the target Transient receptor potential cation channel subfamily V member 1 (Homo sapiens) (UniProt Q8NER1). Put plainly: HTS Assay for Compounds that Act as Enhancers of the Vanilloid Receptor 1 (AID 488979). The text has this: The transient receptor potential ion channel, family V, number 1, (TRPV1) is one of the most important molecular transducers of painful stimuli and a potential target for analgesic drug development. Although recent clinical trials with orthosteric antagonists have not produced a successful drug because of a hyperthermia side effect and their tendency to block thermal noxious pain, this ion channel is undeniably well placed in the pain pathway, and the idea of blocking pain signals before they enter the CNS is an excellent concept and of proven efficacy when TRPV1 agonists are used. […]
The amount of accumulated calcium is precisely quantified using the FDSS kinetic reader and the calcium dye.
For the HTS assay, freshly prepared cells are plated at a density of 2000/well in 3 ul medium in 1536-well plates and cultured overnight at 35.5C. […] Plates will be loaded into the FDSS kinetic reader and a 1 sec / cycle for 10 second baseline signal will be measured. Compound library will then be added with a pintool at 23 nl and measured kinetically for 3 minutes. This portion of the read is considered the agonist portion of the screen. […] Signal will be measured kinetically for an additional 2 minutes. This portion of the read is considered the allosteric enhancer portion of the screen.
The FDSS reader has a standard filter set capable of measuring calcium bound Fluo-8 (ex=480 and em=520 nm).

Test [4] deals with Thyrotropin receptor (Homo sapiens) (UniProt P16473). Put plainly: qHTS Assay for Antagonists of the Thyroid Stimulating Hormone Receptor (AID 488980). Further: series mostly up to about 58 µM. An outline of the steps: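 TSHR-HEK293 cells; 70 uM RO 20-1724 PDE inhibitor; compound + EC80 TSH (4 nM final); anti-cAMP cryptate antibody/cAMP-d2 in lysis buffer, 30 min RT; HTRF 665/620 nm read.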
Chain of Thyrotropin receptor (Homo sapiens) (P16473 whole entry, looked up): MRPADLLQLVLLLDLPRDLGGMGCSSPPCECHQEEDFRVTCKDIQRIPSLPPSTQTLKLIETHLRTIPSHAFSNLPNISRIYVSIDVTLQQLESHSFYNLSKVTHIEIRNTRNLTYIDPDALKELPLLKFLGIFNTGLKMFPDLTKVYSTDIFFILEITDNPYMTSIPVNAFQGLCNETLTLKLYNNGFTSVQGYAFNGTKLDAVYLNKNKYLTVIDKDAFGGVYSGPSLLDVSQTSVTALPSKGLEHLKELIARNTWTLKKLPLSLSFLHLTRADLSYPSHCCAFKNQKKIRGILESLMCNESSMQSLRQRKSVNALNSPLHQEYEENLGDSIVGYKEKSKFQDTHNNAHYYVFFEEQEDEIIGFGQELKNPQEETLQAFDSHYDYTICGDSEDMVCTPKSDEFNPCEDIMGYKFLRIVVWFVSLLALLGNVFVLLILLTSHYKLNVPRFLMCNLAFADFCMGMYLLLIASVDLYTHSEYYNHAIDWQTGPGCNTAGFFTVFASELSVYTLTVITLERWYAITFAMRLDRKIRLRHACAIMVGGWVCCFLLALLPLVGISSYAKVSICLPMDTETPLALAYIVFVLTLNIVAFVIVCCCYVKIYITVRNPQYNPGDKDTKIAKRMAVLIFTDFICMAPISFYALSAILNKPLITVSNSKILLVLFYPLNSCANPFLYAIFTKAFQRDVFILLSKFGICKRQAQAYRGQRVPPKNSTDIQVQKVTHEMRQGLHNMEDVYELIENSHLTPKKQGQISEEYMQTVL
For test [5], the target named is Thyrotropin-releasing hormone receptor (Homo sapiens) (UniProt P34981). Put plainly: qHTS for Small Molecule Agonists and Allosteric Enhancers of Human TRH Receptor: Validation Screen for Agonists (AID 493127;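 active means calcium activation more than 3 SD above the typical response in the agonist read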;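 further: intracellular calcium rise by fluo-8 fluorescence before TRH EC20 addition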). Conditions: TRH receptor agonist cell assay; at 2 µM; stronger effect = higher value. An outline of the steps:
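Compounds are added by online pintool to dye-loaded TRHR cells while fluorescence is recorded every second. A rise in calcium signal during the agonist read marks activation; a later 10 nM TRH addition (EC20) serves the separate enhancer mode.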

Test [6] has as its target Galactokinase (Homo sapiens) (UniProt P51570). In words: qHTS Validation Assay for Inhibitors of Human Galactokinase (GALK) (AID 493189). An excerpt: NIH Molecular Libraries Probe Production Centers Network [MLPCN]
NIH Chemical Genomics Center [NCGC]
Assay Submitter (PI): Kent Lai (University of Utah School of Medicine, 50 N Mario Capecchi Drive, Salt Lake City, UT 84132)
Inherited deficiency of galactose-1-phosphate uridyltransferase (GALT) can result in a potentially lethal disorder called Classic Galactosemia (OMIM 230400). Several lines of evidence indicate that an elevated level of galactose-1-phosphate (gal-1-p), the product of galactokinase (GALK), is a major, if not sole, pathogenic mechanism in patients with classic galactosemia. Therefore, finding inhibitors of GALK is a potential novel therapy for this inherent metabolic disease and is the long term goal of this project.
GALK (provided by the assay submitter) was assayed using ATP and D-(+)-Galactose (Sigma-Aldrich cat# G0750) as substrates. […]
Three uL/well of ATP-buffer solution (35 uM ATP, 20mM HEPES pH8.0, 5 mM MgCl2, 60 mM NaCl, 1 mM DTT, 0.01% BSA final concentration) was dispensed into 1536-well, assay plates (Greiner, solid white medium-binding plates) with Aurora Discovery BioRAPTR Flying Reagent Dispenser (FRD; Beckton-Dickenson). […] Luminescence was detected with the ViewLux plate reader (Perkin Elmer, Waltham, MA) after 10 min incubation using a 1 sec exposure time and 2x binning.

The nature of test [7]: Validation screen for small molecules that induce DNA re-replication in SW480 colon adenocarcinoma cells (AID 504364). In outline: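 Image-based qHTS: compounds were incubated with SW480 cells for 48 hr, nuclei stained with Hoechst, and per-nucleus fluorescence intensity scanned to flag cells with excess DNA content.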
Test [8] deals with ATP-dependent 6-phosphofructokinase (Trypanosoma brucei brucei) (UniProt O15648). In words: qHTS Assay to Find Inhibitors of T. brucei phosphofructokinase: hit validation (AID 492961).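 Further: luminescence reports ADP formed as PFK phosphorylates fructose-6-phosphate with ATP; series mostly up to about 51 µM.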 An outline of the steps:
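Measures ADP output of PFK (1.25 nM) at 0.1 mM ATP, 0.5 mM F6P, pH 8.0 TEA buffer with 5 mM MgCl2. No-enzyme wells define full inhibition; uninhibited enzyme wells define zero.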

Test [9] has as its target Ubiquitin carboxyl-terminal hydrolase 1 (Homo sapiens) (UniProt O94782). In words: Inhibitors of USP1/UAF1: Pilot qHTS (AID 504865).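 Further: rhodamine fluorescence freed from ubiquitin-rhodamine substrate followed over time; top concentration of the series differs between compounds; nearly all actives have a fitted effect of over 35% in size.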 In outline:
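1nM USP1/UAF1 + cpd, 15 min RT; start w/ Ub-Rho 150nM final; kinetic FL 480/540 nm, 6 reads q60 s. Buffer 50mM HEPES pH 7.8, 0.5mM EDTA, 1mM TCEP, 0.01% Tween-20, 0.1 mg/ml BSA.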

Values without a mark were called inactive. Inconclusive results are not listed. A call without a number means that no potency is given here. Activity calls are given as the source filed them. Unless noted, the call rests on the fitted dose curve; in most records, active means well fitted curve in the direction sought with a large enough effect; inconclusive means small, poorly fitted or top-dose-only effect, or another doubt; inactive means no such curve, though single readings can be large; an effect the other way counts as inactive or inconclusive.

Chain of Ubiquitin carboxyl-terminal hydrolase 1 (Homo sapiens) (O94782 whole entry, looked up): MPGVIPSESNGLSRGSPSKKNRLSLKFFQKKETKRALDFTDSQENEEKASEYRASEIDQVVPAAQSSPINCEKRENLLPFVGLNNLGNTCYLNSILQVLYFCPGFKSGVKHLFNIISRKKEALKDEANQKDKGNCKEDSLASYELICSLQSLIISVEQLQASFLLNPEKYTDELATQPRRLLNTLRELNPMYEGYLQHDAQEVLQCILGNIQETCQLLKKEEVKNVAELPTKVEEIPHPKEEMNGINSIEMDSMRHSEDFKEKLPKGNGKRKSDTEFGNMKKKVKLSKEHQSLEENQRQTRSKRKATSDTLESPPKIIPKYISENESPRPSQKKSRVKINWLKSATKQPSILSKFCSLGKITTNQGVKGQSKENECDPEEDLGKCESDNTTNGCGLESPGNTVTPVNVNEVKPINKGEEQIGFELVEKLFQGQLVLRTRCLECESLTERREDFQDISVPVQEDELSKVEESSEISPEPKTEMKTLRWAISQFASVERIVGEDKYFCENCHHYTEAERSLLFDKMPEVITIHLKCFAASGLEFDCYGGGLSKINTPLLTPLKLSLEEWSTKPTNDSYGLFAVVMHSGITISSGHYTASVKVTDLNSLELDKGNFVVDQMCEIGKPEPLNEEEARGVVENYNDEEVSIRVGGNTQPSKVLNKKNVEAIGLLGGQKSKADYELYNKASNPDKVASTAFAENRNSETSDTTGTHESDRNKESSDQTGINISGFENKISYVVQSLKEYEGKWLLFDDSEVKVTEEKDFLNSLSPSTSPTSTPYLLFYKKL
Chain of ATP-dependent 6-phosphofructokinase (Trypanosoma brucei brucei) (O15648 whole entry, looked up): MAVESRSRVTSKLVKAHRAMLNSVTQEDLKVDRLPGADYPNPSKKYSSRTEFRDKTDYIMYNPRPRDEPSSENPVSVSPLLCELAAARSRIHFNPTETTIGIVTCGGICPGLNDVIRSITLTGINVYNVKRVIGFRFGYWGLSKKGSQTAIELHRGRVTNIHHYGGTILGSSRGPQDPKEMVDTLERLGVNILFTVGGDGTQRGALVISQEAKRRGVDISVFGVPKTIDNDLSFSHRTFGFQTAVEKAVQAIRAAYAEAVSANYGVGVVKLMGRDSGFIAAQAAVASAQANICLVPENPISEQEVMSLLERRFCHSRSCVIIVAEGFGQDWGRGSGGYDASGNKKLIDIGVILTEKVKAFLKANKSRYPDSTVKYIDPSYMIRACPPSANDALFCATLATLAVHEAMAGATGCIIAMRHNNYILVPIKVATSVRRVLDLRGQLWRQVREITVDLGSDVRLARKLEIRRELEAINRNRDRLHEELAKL
Chain of Transient receptor potential cation channel subfamily V member 1 (Homo sapiens) (Q8NER1 whole entry, looked up): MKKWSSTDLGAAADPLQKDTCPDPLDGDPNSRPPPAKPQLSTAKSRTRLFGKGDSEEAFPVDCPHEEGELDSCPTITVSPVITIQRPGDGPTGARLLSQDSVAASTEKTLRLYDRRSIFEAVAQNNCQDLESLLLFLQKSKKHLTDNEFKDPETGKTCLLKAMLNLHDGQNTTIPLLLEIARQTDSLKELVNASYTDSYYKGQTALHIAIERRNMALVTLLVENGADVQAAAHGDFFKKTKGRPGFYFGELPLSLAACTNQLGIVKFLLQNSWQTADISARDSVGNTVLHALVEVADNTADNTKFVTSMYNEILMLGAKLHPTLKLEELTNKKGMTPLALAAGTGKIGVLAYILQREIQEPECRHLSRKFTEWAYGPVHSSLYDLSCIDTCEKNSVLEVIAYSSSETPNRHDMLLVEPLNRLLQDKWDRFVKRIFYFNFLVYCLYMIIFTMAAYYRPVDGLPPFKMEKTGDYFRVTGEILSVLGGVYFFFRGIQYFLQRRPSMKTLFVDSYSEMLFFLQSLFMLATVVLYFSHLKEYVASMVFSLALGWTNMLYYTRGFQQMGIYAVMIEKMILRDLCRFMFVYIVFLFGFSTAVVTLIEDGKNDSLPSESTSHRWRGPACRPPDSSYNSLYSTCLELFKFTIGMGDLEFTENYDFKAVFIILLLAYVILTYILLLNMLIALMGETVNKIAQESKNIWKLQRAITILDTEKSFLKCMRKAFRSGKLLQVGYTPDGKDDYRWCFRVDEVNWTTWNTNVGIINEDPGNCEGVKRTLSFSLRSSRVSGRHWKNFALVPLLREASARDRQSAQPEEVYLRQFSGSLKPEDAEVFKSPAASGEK
Chain of Thyrotropin-releasing hormone receptor (Homo sapiens) (P34981 whole entry, looked up): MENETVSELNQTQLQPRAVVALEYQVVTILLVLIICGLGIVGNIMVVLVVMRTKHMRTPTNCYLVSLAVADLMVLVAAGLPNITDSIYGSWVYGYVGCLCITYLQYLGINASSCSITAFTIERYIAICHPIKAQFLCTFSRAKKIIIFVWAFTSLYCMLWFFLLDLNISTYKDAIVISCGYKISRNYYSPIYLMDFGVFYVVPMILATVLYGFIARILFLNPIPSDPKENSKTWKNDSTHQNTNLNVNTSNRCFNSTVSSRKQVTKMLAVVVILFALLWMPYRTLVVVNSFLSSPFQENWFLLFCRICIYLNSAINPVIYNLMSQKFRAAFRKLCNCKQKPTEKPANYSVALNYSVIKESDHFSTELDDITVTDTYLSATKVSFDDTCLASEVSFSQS
Chain of M-phase phosphoprotein 8 (Homo sapiens) (Q99549 whole entry, looked up): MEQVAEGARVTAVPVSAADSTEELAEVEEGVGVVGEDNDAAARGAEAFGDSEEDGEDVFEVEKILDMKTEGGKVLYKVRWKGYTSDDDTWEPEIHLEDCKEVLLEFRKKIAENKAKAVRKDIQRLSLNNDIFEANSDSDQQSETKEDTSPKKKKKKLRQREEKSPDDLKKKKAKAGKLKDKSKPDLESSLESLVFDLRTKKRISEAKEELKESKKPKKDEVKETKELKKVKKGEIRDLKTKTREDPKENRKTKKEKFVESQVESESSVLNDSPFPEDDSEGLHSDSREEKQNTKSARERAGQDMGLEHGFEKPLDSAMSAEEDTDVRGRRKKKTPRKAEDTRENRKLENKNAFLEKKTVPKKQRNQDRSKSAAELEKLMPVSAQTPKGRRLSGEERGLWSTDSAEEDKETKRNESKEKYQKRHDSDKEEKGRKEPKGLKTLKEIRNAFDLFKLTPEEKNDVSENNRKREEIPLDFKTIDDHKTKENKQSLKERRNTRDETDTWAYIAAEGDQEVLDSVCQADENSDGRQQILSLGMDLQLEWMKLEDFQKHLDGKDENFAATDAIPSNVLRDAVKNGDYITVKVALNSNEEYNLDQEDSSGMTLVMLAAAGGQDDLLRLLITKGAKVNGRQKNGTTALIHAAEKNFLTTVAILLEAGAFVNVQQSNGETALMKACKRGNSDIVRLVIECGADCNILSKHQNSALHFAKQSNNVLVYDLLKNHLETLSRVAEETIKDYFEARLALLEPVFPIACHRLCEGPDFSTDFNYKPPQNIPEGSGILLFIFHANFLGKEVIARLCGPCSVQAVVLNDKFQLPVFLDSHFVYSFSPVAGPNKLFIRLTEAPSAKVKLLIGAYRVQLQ
Chain of Galactokinase (Homo sapiens) (P51570 whole entry, looked up): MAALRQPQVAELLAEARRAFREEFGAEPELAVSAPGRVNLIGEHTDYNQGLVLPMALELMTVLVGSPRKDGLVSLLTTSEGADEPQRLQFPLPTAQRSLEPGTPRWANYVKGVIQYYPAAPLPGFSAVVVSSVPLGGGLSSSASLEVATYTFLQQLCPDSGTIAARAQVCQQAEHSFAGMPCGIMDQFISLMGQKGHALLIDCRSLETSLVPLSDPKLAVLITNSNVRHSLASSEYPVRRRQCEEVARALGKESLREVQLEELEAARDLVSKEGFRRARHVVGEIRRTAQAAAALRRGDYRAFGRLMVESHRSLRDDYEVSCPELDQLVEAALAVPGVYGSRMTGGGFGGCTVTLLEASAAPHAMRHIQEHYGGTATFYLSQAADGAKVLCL

Consider `CN1C(C)(C)CCCC1(C)C`, for which the result in [1], in test [2], in test [3], in test [4], in test [6] and in test [7] was inactive. Further, the activation in test [5] is 0.688%.

With `COc1ccc2cc(CCC(C)=O)ccc2c1`, the outcome in [8] was inactive. Further, the Potency result in [9] was “inactive”.

Turning to `CC(=O)NCc1c(I)c(NC(C)=O)c(I)c(C(=O)O)c1I`, the result in test [8] was inactive. For the same compound, the Potency result in test [9] is “inactive”.

`CC(=O)N(CC(O)CO)c1c(I)c(C(=O)NCC(O)CO)c(I)c(C(=O)NCC(O)CO)c1I` (centres undefined): the result in [8] was inactive. Also, the Potency entry in test [9] is “inactive”.

Take `NC(=O)NS(=O)(=O)c1ccc(N)cc1`: the outcome in test [8] was inactive. Moreover, the Potency result in [9] was “inactive”.

In the case of `Cc1cc(O)cc(C)c1Cl`, the result in test [8] was inactive. Further, in [9], the Potency entry was “inactive”.

As for `CN1CCCN=C1COC(=O)C(O)(c1ccccc1)C1CCCCC1` (centres undefined), in test [8], the call was inactive. Besides, the Potency result in test [9] was “inactive”.

For `O=C(NCCCN1CCOCC1)c1ccc(Cl)cc1`, the compound was classed as inactive in test [8]. In [9], the Potency entry was “inactive”.

Turning to `COC(=O)c1ccccc1C(=O)c1ccc(OCCN2CCCCC2)cc1`, the compound was called inactive in [8]. The Potency result in test [9] was “inactive”.

For the compound `CCN(CC)CCOC(=O)C(c1ccccc1)c1ccccc1`, the outcome in [8] was inactive. In addition, the Potency result in test [9] was “inactive”.

Regarding `OC[C@@H](O)[C@@H](O)[C@H](O)[C@H](O)CO`, the call in test [8] was inactive. For the same compound, the Potency entry in [9] was “inactive”.

For `O=C1c2cccc(O)c2C(=O)c2c(O)cccc21`, in test [8], the outcome was inactive. The Potency result in test [9] is “inactive”.

Turning to `Cc1onc(-c2ccccc2)c1-c1ccc(S(N)(=O)=O)cc1`, the call in test [8] was inactive. In addition, the Potency entry in test [9] is “inactive”.

On to `CCN(CC)CCc1nc(-c2ccccc2)no1`, for which, in test [8], the outcome was inactive. In addition, the Potency entry in test [9] is “inactive”.

For the compound `CC(=O)Nc1ccc(OCCOCCOc2ccc(NC(C)=O)cc2)cc1`, the call in test [8] was inactive. Further, the Potency result in test [9] is “inactive”.

On to `Cc1c(C(=O)NCCO)[n+](=O)c2ccccc2n1[O-]`, for which the compound was called inactive in [8]. Further, in test [9], the Potency entry is “inactive”.

`Cc1c(NC(C)C)c(=O)n(-c2ccccc2)n1C`: the call in test [8] was inactive. In test [9], the Potency result is “inactive”.

The values above are taken from PubChem BioAssay (NCATS).
